Source: PMC4552634, “A New Set of Chemical Starting Points with Plasmodium falciparum Transmission-Blocking Potential for Antimalarial Drug Discovery” (PLoS ONE, 2015)
Among all 13,000 compounds or so, about 3,200 (25%) showed an effect of 50% or more. The list shows a part of the results.

Tested on: P. falciparum stage V gametocytes
Parameters: BacTiter-Glo ATP luminescence viability of purified stage V gametocytes in 384-well plates, per cent inhibition versus DMSO
Conditions: 48 h, 5 µM; inhibitor

SMILES | % Inhibition [%]
Clc1ccc(Sc2cncnc2N2CCOCC2)cc1 [TCMDC-137279] | 19.11
CCCCCc1cc(O)c2c(c1)OC(C)(C)CC2C1=CCN(Cc2cccnc2)CC1 (stereo not drawn) [TCMDC-131417] | -23.46
NC(=O)c1cccc(Nc2nccc(Nc3ccc4[nH]c(-c5ccccc5)cc4c3)n2)c1 [TCMDC-138678] | -94.87
Cc1cccc(Cl)c1S(=O)(=O)Nc1cccc(CCN2CCC(N3CCCCC3)CC2)c1 [TCMDC-134063] | 18.66
Cc1ccc(O)cc1Nc1ccnc2cc(-c3csc(CNCCN4CCOCC4)n3)ccc12 [TCMDC-138457] | 16.99
O=C(NCCCCCN1CCC(c2c[nH]c3ccccc23)CC1)c1ccc(-c2cccnc2)cc1 [TCMDC-139183] | 113.1
Cc1cc(N2CCC(C)CC2)nc2cc(O)ccc12 [TCMDC-124413] | -4.047
Nc1cc(C=Cc2ccc(O)cc2)nc2ccccc12 [TCMDC-138973] | -27.13
N#Cc1ccc2c(c1)CCN(CCC1CCC(NC(=O)Nc3ccncc3)CC1)C2 (stereo not shown) [TCMDC-139300] | -15.77
O=C(Nc1ccc(Cl)cc1)c1cc(Cl)ccc1NC(=O)C1(c2ccc(Cl)cc2)CCCC1 [TCMDC-136643] | -21.36
Cc1cccc2[nH]c(-c3ccc(-c4cccc(CN5CCN(c6ccncc6)CC5)c4)cc3)nc12 [TCMDC-132913] | 17.14
C=CCOc1ccc(-c2c(C)[nH]c(C)c(Br)c2=O)cc1 [TCMDC-135042] | 74.1
O=C(NCCCCN1CCN(c2nsc3ccccc23)CC1)c1ccccc1C(=O)NCCCCN1CCN(c2nsc3ccccc23)CC1 [TCMDC-137241] | 54.48
CCc1cn(CCS(C)(=O)=O)c2ccc(C(=O)N[C@@H](Cc3ccccc3)[C@H](O)CNC(C)(C)CCCC(C)C)cc12 [TCMDC-135268] | 68.72
Cc1cc(C(=O)Nc2ccc(OCc3ccccc3)cc2)on1 [TCMDC-124596] | 15.42
CN1CCC(c2cc3c(cc2Br)CCN3C(=O)Nc2ccc(-c3ccncc3)c(Cl)c2)CC1 [TCMDC-139228] | 3.26
NS(=O)(=O)c1cccc(-c2ccc3c(=O)[nH]cnc3c2)c1 [TCMDC-136756] | 63.64
CC(C)(C)c1ccc(-c2nnc(N)nc2N)cc1 [TCMDC-137284] | -12.55
O=C(NCCCCCN1CCC(c2c[nH]c3ccccc23)CC1)Nc1ccc(Cl)cc1Cl [TCMDC-139166] | -62.24
